Molecules are shown by their SMILES. Compounds without any hit were thinned out: in the full panel of roughly 83,000, 20% have a hit.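 Each cell line was grown in a 96-well plate and treated with one concentration of compound for 48 hours. Values below 10 were considered active.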 Unmarked numbers belong to inactive results. Activity calls are given as the source filed them.

The subject of this assay is SK-OV-3 ovarian. As to the kind of experiment: NCI-60 one-dose screen, 48 h (100 = growth as untreated, 0 = no growth, -100 = all killed). To be noted: 10 µM. How it is done: Growth inhibition of the SK-OV-3 human tumor cell line is measured as a screen for anti-cancer activity. Cells are grown in 96 well plates and exposed to the test compound for 48 hours. Compounds are tested at a single concentration, which is 10^-5 M for most compounds. The reported endpoint is percent growth (GI% or GIPRCNT), where numbers from 0 - 100% represent growth inhibition, and numbers from -100% - 0 represent cell death. For example, a value of 40 represents 60% growth inhibition. A value of 0 means no net growth occurred over the course of the experiment. A value of -40 indicates 40% of cells at the beginning of the experiment died by the end of the experiment. A value of -100 means all cells are dead at the end of the experiment.
NCI-60 Human Tumor Cell Lines Screen was performed using the standard one-dose NCI protocol, which is described in more detail at https://dtp.cancer.gov/discovery_development/nci-60/default.htm.
Compounds with GIPRCNT values below 10 were considered active. Activity score was based on GIPRCNT using the following formula: […]
Score is 0 for GIPRCNT values of 100 or above, 50 for GIPRCNT values of 0, and 100 for GIPRCNT values of -100.
Consider `COc1ccc(C(=O)NC(=S)N2CCN(c3ncnc4c3cnn4-c3ccccc3)CC2)cc1`, for which the growth was 7.3% (active). The result for `Cc1ccc(/C(CSc2nnc(-c3c[nH]c4ccccc34)n2-c2ccccc2)=N/O)cc1` reads 11.5%; that for `O=C1NC(=NC23CC4CC(CC(C4)C2)C3)N/C1=C\c1ccc2ncoc2c1`, 26.8%.

As for `CC(=O)Nc1ccc(-c2cn(-c3cccc(C(=O)Nc4ccc(Cl)c(C(F)(F)F)c4)c3)nn2)cn1`, the growth was -3.46% (active).

Consider `COc1ccc(/C(CSc2nnc(-c3c[nH]c4ccccc34)n2-c2ccccc2)=N/O)cc1`, for which the growth is 52.1%. Consider `CCOC(=O)C1=C(N)N(c2ccccc2)C2=C(C(=O)CC(C)(C)C2)C1c1ccc(Cl)cc1` (stereo not given), for which the growth was 43.7%.

Regarding `COc1ccc(OC)c(/C=N/NC(=O)c2ccc3nc(-c4ccc(Cl)cc4)[nH]c3c2)c1`, the growth was 84.9%. Turning to `COc1cc2c3c(n(CCCNCCO)c(=O)c2cc1OC)-c1nc2c(cc1C3=O)OCO2`, the growth is -14.2% (active).

As for `CCCCCCCCCCCCCCCCCCCC(=O)NCCc1c[nH]c2ccc(O)cc12`, the growth is 137%. `Cc1ccc(C(=O)NNC(=O)CSc2nc3ccccc3c(=O)[nH]2)cc1`: the growth was 116%. The result for `Cc1cc(=O)oc2cc(OCCCCOc3ccc(/C=C/C(=O)Nc4ccccc4[N+](=O)[O-])cc3)ccc12` reads 119%. `O=C(CSc1nnc(-c2ccc3nc(-c4ccc(Cl)cc4)[nH]c3c2)o1)Nc1ccc(Cl)cc1`: the growth was 21.6%.

In the case of `CCOC(=O)C1=C(N)N(c2ccccc2)C2=C(C(=O)CC(C)(C)C2)C1c1ccccc1OC` (stereo not given), the growth is 98.2%. Then `Cc1ccc2nc3c(nc2c1)c1cc(I)ccc1n3CCN(C)C`, with 39%; and `Cc1noc2c(Cc3ccccc3)nn(CC(=O)N/N=C/c3ccc(F)cc3)c(=O)c12`, with 28.9%; and `Cc1ccc(NCC(=O)Nn2c(COc3ccccc3)nc3ccccc3c2=O)cc1`, with 52.8%. As to `O=C(/C=C/Nc1ccccc1)c1ccc2c(c1)Nc1ccccc1S2`, the growth was 86.3%. Take `OCCCNc1oc(-c2ccccc2)nc1[P+](c1ccccc1)(c1ccccc1)c1ccccc1`: the growth is -4.9% (active). Take `O=C(CSc1nnc(-c2ccc3nc(-c4ccccc4)[nH]c3c2)o1)Nc1ccc(Cl)cc1`: the growth is 55.9%. Consider `Cc1ccc(NC(=O)c2ccc(-n3c(=O)[nH]c4ccccc4c3=O)cc2)cc1`, for which the growth was 82.5%.

In the case of `COc1ccc(C(=O)Nc2ccc(-c3ccc4c(c3)NC(=O)/C4=C\c3ccc[nH]3)cc2)cc1`, the growth was 79.2%. Then `Cc1ccc2nc(COc3ccc(C(=O)NNC(=S)NC(=O)c4ccccc4)cc3)[nH]c2c1`, with 67.2%; and `O=C(c1ccccc1)n1ccc(-c2cc3cc(Br)ccc3oc2=O)n1`, with 12.5%. The result for `CC(=O)c1ccc(Nc2nc(SC(C)C)nc(-c3ccccc3)c2C#N)cc1` reads 36.2%; that for `CN1CCN(c2ccc(Nc3nc(NCCCNC(=O)C4CCCCC4)c4sccc4n3)cc2)CC1`, 98%; that for `COc1csc(/C=N/NC(=O)c2[nH]c3ccc(Br)cc3c2-c2ccccc2)c1`, 26.3%. Turning to `O=C1NC(=NC2CCCCCC2)N/C1=C\c1ccc2ncoc2c1`, the growth is 24.4%. The result for `C=C(C)[C@@H]1CC[C@]2(C(=O)OC)CC[C@]3(C)[C@H](CC[C@@H]4[C@@]5(C)CC[C@H](N)C(C)(C)[C@@H]5CC[C@]43C)[C@@H]12` reads -54.8% (active); that for `Cc1ccc(-c2nc(Nc3ccc(S(N)(=O)=O)cc3)c3ccccc3n2)cc1`, 114%; that for `COc1ccc(-c2nc(Nc3ccccc3S(N)(=O)=O)c3ccccc3n2)cc1`, 95.3%.

Consider `Cc1ccc(-c2cc(-c3cc4ccccc4nc3Cl)[nH]c(=S)n2)cc1`, for which the growth is 74.2%. For the compound `Nc1nc(Nc2ccc(Cl)cc2)n(Cc2cccc(Br)c2)n1`, the growth is -2.59% (active).

For the compound `CN(C)c1ccc(/C=C/c2nc3ccccc3c(=O)n2CC(=O)Nc2ccc(Cl)cc2)cc1`, the growth is 84.8%. In the case of `O=C(Nc1ccccc1)Nc1nc2ccccc2s1`, the growth is 78.4%. As to `Nc1cc(-c2cccc(C(=O)NCc3ccc4c(c3)OCO4)c2)ccn1`, the growth was 107%. On to `c1ccc(C(=C(c2ccc(OCCN3CCCCC3)cc2)c2ccc(OCCN3CCCCC3)cc2)C2CCCC2)cc1`, for which the growth was -45.3% (active). Consider `Oc1ccc(/C=C2\CCCc3cc4ccc(O)cc4[o+]c32)c(O)c1`, for which the growth was 86.3%.

On to `COc1cccc(C(N)=Nc2ccc(OCCCCCCn3cncn3)cc2)c1`, for which the growth was 29.6%.

As to `O=C(NC(=S)N1CCN(c2ncnc3c2cnn3-c2ccccc2)CC1)c1ccc(Cl)cc1`, the growth was 41.8%. Take `CO[C@@H]1CSSC1Cn1nc(-c2ccc(Oc3ccccc3)cc2)c2c(N)ncnc21` (stereo not given in full): the growth was 1.98% (active).

Source of the values: PubChem BioAssay (NCI).
